According to PubChem BioAssay (EPA / NIEHS):
Calls of active or inactive are those of the source. How the source made its calls: active means hit-call score of the fitted dose curve at least 0.9, where 1 is the maximum; inactive means score below 0.9.

Key:
[1] = read-out: Urokinase-type plasminogen activator receptor (uPAR), PLAUR (gene 5329); test: BSK_4H_uPAR: BioMAP Diversity Plus: 4H Assay for Urokinase-type plasminogen activator receptor (uPAR) Biomarker Activity (AID 2283030); conditions: primary human endothelial cells (HUVEC); actives raise or lower the signal
Procedure, shortened: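 Chemicals are dosed onto human vascular endothelial primary cells (umbilical vein). After 24 h, uPAR is read by ELISA. Gain or loss of signal is fitted relative to DMSO.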

[2] = read-out: Vascular endothelial growth factor receptor 2 (Homo sapiens) (UniProt P35968); test: BSK_4H_VEGFRII: BioMAP Diversity Plus: 4H Assay for Vascular endothelial growth factor receptor 2 (VEGFR2) Biomarker Activity (AID 2283031); conditions: primary human endothelial cells (HUVEC); actives raise or lower the signal
Procedure, shortened: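 VEGFRII levels on human vascular endothelial primary cells were determined by ELISA at 24 hours post-dosing, with gain- or loss-of-signal fitted against DMSO controls.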

[3] = read-out: Human Leukocyte Antigen - DR isotype (HLADR), HLA-DRA (gene 3122); test: BSK_BE3C_HLADR: BioMAP Diversity Plus: BE3C Assay for Human Leukocyte Antigen - DR isotype (HLADR) Biomarker Activity (AID 2283032); conditions: primary human bronchial epithelial cells; actives raise or lower the signal
Procedure, shortened: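 Human primary bronchial epithelial cells in the BE3C system were exposed to chemicals for 24 h, after which HLA-DR levels were quantified by ELISA. Activity was fitted bidirectionally, gain or loss of signal, against DMSO as negative control and baseline.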

[4] = read-out: Vascular cell adhesion molecule 1 (VCAM1), VCAM1 (gene 7412); test: BSK_4H_VCAM1: BioMAP Diversity Plus: 4H Assay for Vascular cell adhesion molecule 1 (VCAM1) Biomarker Activity (AID 2283033); conditions: primary human endothelial cells (HUVEC); actives raise or lower the signal
Procedure, shortened: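 Primary human umbilical vein endothelial cells were exposed to chemicals for 24 h, after which VCAM-1 was quantified by ELISA. Responses were fitted bidirectionally against DMSO as negative control and activity baseline.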

[5] = read-out: Interferon-gamma inducible Protein 10 (IP10), CXCL10 (gene 3627); test: BSK_BE3C_IP10: BioMAP Diversity Plus: BE3C Assay for Interferon-gamma inducible Protein 10 (IP10) Biomarker Activity (AID 2283034); conditions: primary human bronchial epithelial cells; actives raise or lower the signal
Procedure, shortened: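 Human primary bronchial epithelial cells were exposed to chemicals for 24 hours, after which IP-10 levels were measured by ELISA. Data were fitted bidirectionally against DMSO, which served as the negative control and activity baseline.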

[6] = read-out: Monokine induced gamma interferon (MIG), CXCL9 (gene 4283); test: BSK_BE3C_MIG: BioMAP Diversity Plus: BE3C Assay for Monokine induced gamma interferon (MIG) Biomarker Activity (AID 2283035); conditions: primary human bronchial epithelial cells; actives raise or lower the signal;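 further: MIG protein measured by ELISA in BE3C cultures after 24 h of dosing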
Procedure, shortened: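 MIG level was determined by ELISA after 24 h chemical treatment of primary human bronchial epithelial cells. Values were fitted bidirectionally with DMSO as the negative control and activity baseline.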

[7] = read-out: Plasminogen activator inhibitor-1 (PAI1), SERPINE1 (gene 5054); test: BSK_BE3C_PAI1: BioMAP Diversity Plus: BE3C Assay for Plasminogen activator inhibitor-1 (PAI1) Biomarker Activity (AID 2283037); conditions: primary human bronchial epithelial cells; actives raise or lower the signal
Procedure, shortened: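 Human primary bronchial epithelial cells were exposed to chemical for 24 h, then PAI-1 was quantified by ELISA. Activity was fitted bidirectionally relative to the DMSO negative control baseline.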

[8] = read-out: urokinase plasminogen activator (uPA), PLAU (gene 5328); test: BSK_BE3C_uPA: BioMAP Diversity Plus: BE3C Assay for urokinase plasminogen activator (uPA) Biomarker Activity (AID 2283038); conditions: primary human bronchial epithelial cells; actives raise or lower the signal;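 further: uPA protein level quantified by ELISA in cell cultures; uPA read one day after compound addition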
Procedure, shortened: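 Measured by ELISA: uPA from human primary bronchial epithelial cells 24 h after chemical treatment. Values derive from bidirectional curve fitting with DMSO serving as negative control. Total protein by SRB staining in parallel wells flagged overt cytotoxicity.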

[9] = read-out: Urokinase-type plasminogen activator receptor (uPAR), PLAUR (gene 5329); test: BSK_BE3C_uPAR: BioMAP Diversity Plus: BE3C Assay for Urokinase-type plasminogen activator receptor (uPAR) Biomarker Activity (AID 2283039); conditions: primary human bronchial epithelial cells; actives raise or lower the signal;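 further: uPAR protein level measured by ELISA on the cells; cells exposed to compound for one day before measurement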
Procedure, shortened: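 Primary human bronchial epithelial cells were dosed with chemical and harvested 24 h later; uPAR was quantified by ELISA. Activity was fitted bidirectionally against DMSO as negative control and baseline.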

[10] = read-out: Interleukin-6 (IL6), IL6 (gene 3569); test: BSK_CASM3C_IL6: BioMAP Diversity Plus: CASM3C Assay for Interleukin-6 (IL6) Biomarker Activity for (AID 2283040); conditions: primary human coronary artery smooth muscle cells; actives raise or lower the signal
[11] = read-out: Tissue plasminogen activator (tPA), PLAT (gene 5327); test: BSK_BE3C_tPA: BioMAP Diversity Plus: BE3C Assay for Tissue plasminogen activator (tPA) Biomarker Activity (AID 2283041); conditions: primary human bronchial epithelial cells; actives raise or lower the signal;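 further: tPA level quantified by ELISA one day after compound addition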
Procedure, shortened: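 Human primary bronchial epithelial cells were dosed with chemical and tPA biomarker levels measured by ELISA 24 hours later. Activity was fitted bidirectionally against DMSO as negative control and baseline.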

[12] = read-out: Interleukin-8 (IL8), CXCL8 (gene 3576); test: BSK_CASM3C_IL8: BioMAP Diversity Plus: CASM3C Assay for Interleukin-8 (IL8) Biomarker Activity (AID 2283042); conditions: primary human coronary artery smooth muscle cells; actives raise or lower the signal;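 further: IL-8 protein level quantified by ELISA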
[13] = read-out: Human Leukocyte Antigen - DR isotype (HLADR), HLA-DRA (gene 3122); test: BSK_CASM3C_HLADR: BioMAP Diversity Plus: CASM3C Assay for Human Leukocyte Antigen - DR isotype (HLADR) Biomarker Activity (AID 2283043); conditions: primary human coronary artery smooth muscle cells; actives raise or lower the signal;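 further: cell-surface HLA-DR protein level quantified by ELISA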
[14] = read-out: Macrophage colony-stimulating factor (MCSF), CSF1 (gene 1435); test: BSK_CASM3C_MCSF: BioMAP Diversity Plus: CASM3C Assay for Macrophage colony-stimulating factor (MCSF) Biomarker Activity (AID 2283044); conditions: primary human coronary artery smooth muscle cells; actives raise or lower the signal;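 further: M-CSF protein amount quantified by ELISA after 24 h exposure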
[15] = read-out: Low-density lipoprotein receptor (LDLR), LDLR (gene 3949); test: BSK_CASM3C_LDLR: BioMAP Diversity Plus: CASM3C Assay for Low-density lipoprotein receptor (LDLR) Biomarker Activity (AID 2283045); conditions: primary human coronary artery smooth muscle cells; actives raise or lower the signal;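 further: LDLR protein level on the cell surface quantified by ELISA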
[16] = read-out: Monocyte Chemoattractant Protein-1 (MCP1), CCL2 (gene 6347); test: BSK_CASM3C_MCP1: BioMAP Diversity Plus: CASM3C Assay for Monocyte Chemoattractant Protein-1 (MCP1) Biomarker Activity (AID 2283046); conditions: primary human coronary artery smooth muscle cells; actives raise or lower the signal;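 further: MCP-1 level quantified by ELISA 24 h after dosing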
[17] = BSK_CASM3C_Proliferation: Cell Proliferation Assessment in the BioMAP Diversity Plus: CASM3C Assay (AID 2283047); conditions: primary human coronary artery smooth muscle cells;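 further: sulforhodamine B total protein stain as relative cell number at 560 nm; sub-confluent cells exposed 48 h before staining; fitted both ways against DMSO so gain or loss of cell number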
[18] = read-out: Monokine induced gamma interferon (MIG), CXCL9 (gene 4283); test: BSK_CASM3C_MIG: BioMAP Diversity Plus: CASM3C Assay for Monokine induced gamma interferon (MIG) Biomarker Activity (AID 2283048); conditions: primary human coronary artery smooth muscle cells; actives raise or lower the signal;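 further: MIG protein level measured by ELISA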
[19] = read-out: serum amyloid A (SAA), SAA1 (gene 6288); test: BSK_CASM3C_SAA: BioMAP Diversity Plus: CASM3C Assay for serum amyloid A (SAA) Biomarker Activity (AID 2283049); conditions: primary human coronary artery smooth muscle cells; actives raise or lower the signal;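 further: SAA protein level quantified by ELISA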
[20] = read-out: Transforming growth factor beta 1 (TGFb1), TGFB1 (gene 7040); test: BSK_BE3C_TGFb1: BioMAP Diversity Plus: BE3C Assay for Transforming growth factor beta 1 (TGFb1) Biomarker Activity (AID 2283036); conditions: primary human bronchial epithelial cells; actives raise or lower the signal
Procedure, shortened: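 Human primary bronchial epithelial cells (BE3C system) were dosed with chemical and TGF-b1 levels measured by ELISA at 24 h. Activity was fitted bidirectionally relative to DMSO negative control as baseline.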

Measured: AC50

O=C(N[C@H]1CN2CCC1CC2)c1cc2ccoc2cn1
not listed: [20]
inactive: all other assays above

C=CC(N)=O
active: [16] 887 nM
not listed: [6]
inactive: all other assays above

Cc1cc2c3c(c1)C(c1ccccc1)=N[C@@H](NC(=O)c1ccncc1)C(=O)N3CC2
inactive: all assays above

CCCCCCOC(=O)c1ccccc1C(=O)OCCCCCC
inactive: all assays above

O=C(O)C(F)(F)C(F)(F)C(F)(F)C(F)(F)C(F)(F)F
inactive: all assays above

CCSC(=O)N(CC)C1CCCCC1
not listed: [20]
inactive: all other assays above

Cc1cc(-c2ccc(N)c(C)c2)ccc1N
inactive: all assays above

CCOCCOC(C)=O
not listed: [6]
inactive: all other assays above

CCOP(=S)(OCC)SCSC(C)(C)C
active: [14] 2510 nM
inactive: all other assays above

CC#Cc1cc(C)nc(Nc2ccccc2)n1
active: [4] 18100 nM
not listed: [20]
inactive: all other assays above

CC1=C2C[C@H]3[C@@H](CC=C4C[C@@H](O)CC[C@@]43C)[C@@H]2CC[C@]12O[C@@H]1C[C@H](C)CN[C@H]1[C@H]2C
active: [15] 2800 nM
inactive: all other assays above
